FBA Mtb inh: Mtb fructose-bisphosphate aldolase inhibition; inhibition, % at 1 µM; AID 588726; P9WQA3; purified M. tuberculosis FBA, fluorescence read-out; actives 2.3% (n = 360,000);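 further: 0% = vehicle and 100% = reference inhibitor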
Target sequence (P9WQA3 whole entry, looked up): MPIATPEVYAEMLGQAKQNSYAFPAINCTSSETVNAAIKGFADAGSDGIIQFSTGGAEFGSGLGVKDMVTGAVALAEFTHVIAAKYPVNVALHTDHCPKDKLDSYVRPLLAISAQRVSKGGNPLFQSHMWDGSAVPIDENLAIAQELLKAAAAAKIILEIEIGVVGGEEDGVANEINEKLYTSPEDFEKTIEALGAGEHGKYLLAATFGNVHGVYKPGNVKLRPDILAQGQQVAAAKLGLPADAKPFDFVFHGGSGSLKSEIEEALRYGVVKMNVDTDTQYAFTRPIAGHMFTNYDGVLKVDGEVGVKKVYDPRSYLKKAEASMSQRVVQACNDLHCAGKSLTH
PrP UTR inh: suppresses PrP 5' UTR mRNA reporter expression. cell-based PrP 5' UTR mRNA reporter, plate reader. actives 0.35% (n = 340,000). inhibition, % (test concentration not listed); in the data active means inhibition above about 52%; further: 0 = median of the neutral control wells
GDH-TPI counter-1: GDH-TPI coupled enzyme inhibition counter-screen. GDH-TPI coupled enzyme counterscreen, NADH absorbance. inhibition, % at 4.8 µM. actives 1.2% (n = 360,000). AID 588335; in the data active means inhibition above about 30%;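 further: 0% = DMSO wells and 100% = wells lacking the enzyme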
PfHsp40 yeast: compounds rescuing yeast from Plasmodium falciparum HSP40 toxicity. actives 0.68% (n = 340,000). AID 504582. S. cerevisiae expressing PfHsp40, growth rescue, ATP luminescence. growth rescue, % at 12.5 µM; in the data active means growth rescue above about 28%, passing the limit was not always enough;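 further: yeast W303a lacking pdr1 and pdr3 grown in galactose medium; growth measured after three days at 30 °C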
PrPC surface inh: inhibitors of human cell surface prion protein PrPC. P04156. TR-FRET read-out. inhibition, % at 13.8 µM. actives 0.43% (n = 370,000). AID 720596; in the data active means inhibition above about 24%; further: 0% = median of the test wells and 100% = reference compound wells
BJeLR lethal: kills HRASV12-expressing BJeLR cells; BJeLR (HRASV12) viability, CellTiter-Glo ATP luminescence, 48 h; inhibition, % (no concentration beside the values); actives 0.17% (n = 300,000); AID 1554; in the data active means inhibition above about 50%
Mtb FBA inh conf: Mtb FBA inhibition, confirmed; shares compounds with FBA Mtb inh; purified M. tuberculosis FBA, fluorescence read-out; inhibition, % at 1 µM; actives 78% (n = 5,600);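 further: 0% = vehicle wells and 100% = reference inhibitor wells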
GDH-TPI counter-2: GDH-TPI inhibition counter-screen for FBA inhibitors. inhibition, % at 1 µM. GDH-TPI coupled enzyme counterscreen, fluorescence. shares compounds with FBA Mtb inh. actives 81% (n = 5,600); in the data active means inhibition above about 10%
* = called active by the depositor; ? = inconclusive; / = no result shown; + = active, no number. An excerpt weighted towards active compounds, which were near 4.5% of everything screened. Unless noted, no stated cut-off is given here; in the data, active means inhibition above about 27%; inactive means the rest.

SMILES	FBA Mtb inh	PrP UTR inh	GDH-TPI counter-1	PfHsp40 yeast	PrPC surface inh	BJeLR lethal	Mtb FBA inh conf	GDH-TPI counter-2
O=C(Nc1cccc2ncccc12)c1cccc(F)c1	0.8	1.1	2.1	0.1	-5.6	-8.9	/	/
Cc1cc(OCC(=O)Nc2ccc(CCO)cc2)c2c(C)c(C)c(=O)oc2c1	33.2*	-12.1	6.5	1.2	1.0	-7.2	0.5	-2.9
Cc1ccc(-c2sc(-c3ccccc3)nc2CC(=O)Nc2ccccc2F)cc1	-1.0	-19.9	1.5	-0.5	3.5	4.4	/	/
CCc1cc(=O)oc2cc(C)cc(OCC(=O)NCC(O)c3ccccc3)c12 (stereo not given)	55.6*	-3.6	3.4	0.8	-6.4	-4.4	197.6*	167.8*
CCOc1ccc(N(CC(=O)Nc2c(C)cccc2C)S(=O)(=O)c2c(C)[nH]c(=O)[nH]c2=O)cc1	90.6*	-4.9	17.3	-0.8	-0.2	6.8	84.7*	53.4*
CC(C)Oc1ccc(S(=O)(=O)N2CCCCCC2)c2ccccc12	/	/	/	/	1.4	/	/	/
Cc1cc(NS(=O)(=O)c2ccc(NC(=O)Cc3ccc(Cl)c(Cl)c3)cc2)on1	/	/	/	/	4.3	/	/	/
c1ccc(-c2cn3ccccc3n2)cc1	35.3*	31.6	3.5	1.9	-1.0	/	7.6	2.5
CCC(C)NC(=O)C1CCN(C(=O)COc2ccc3c4c(c(=O)oc3c2C)CCCC4)CC1 (stereo not given)	8.6	-2.6	7.0	0.6	1.1	-4.9	/	/
O=c1c2ccccc2nc2n1CCCN2	70.3*	3.8	3.7	0.0	6.0	7.9	+	+
Cc1coc2cc3oc(=O)c(CC(=O)N4C[C@H]5C[C@@H](C4)c4cccc(=O)n4C5)c(C)c3cc12	20.3	1.5	2.9	-0.6	5.8	-2.6	/	/
CCOc1ccccc1CNC(=O)c1ccc2c(c1)N(CC)CCS2	74.3*	9.2	13.9	0.2	13.6	-1.0	25.6	20.9*
CCCCN(C)CCNC(=O)c1cc2c(-c3ccccc3F)nn(C)c2s1	45.9*	-4.5	5.9	-0.7	-2.3	-0.2	37.5*	32.5*
CN1C2CCC1/C(=C\c1ccccc1)C(=O)/C2=C\c1ccccc1	-2.4	-33.6	29.6	4.5	2.2	-19.5	/	/
CCc1cc(Cn2nc(-c3ccccc3)cc2C(=O)NCc2ccccc2OC)on1	1.5	-3.7	12.3	1.1	9.4	-11.7	/	/
Cn1cc(-c2cccc(Cl)c2)cc(C#N)c1=O	43.6*	-25.6	13.6	/	-2.0	-11.5	61.6*	42.5*
S=c1[nH]nc(Cc2cccs2)n1-c1ccccc1	1.3	-12.4	9.2	-1.1	-3.1	2.7	/	/
CCCCC1C(C#N)=C(C)NC2=C1C(=O)CC(C)(C)C2 (stereo not given)	56.5*	-19.3	11.9	0.6	6.0	4.9	62.6*	45.1*
OC[C@@H]1[C@@H](c2ccc(Cl)cc2)C(c2ccc(F)cc2)=NN1c1ccccc1	60.4*	-6.8	3.1	0.1	-1.0	/	149.9*	98.2*
CCOC(=O)Cc1cnc(NC(=O)CSc2nc(C(C)C)cc(=O)[nH]2)s1	-7.0	-11.9	-14.9	-0.2	3.1	3.9	/	/
CC(Sc1ncccn1)C(=O)Nc1ccc2c(c1)OCO2 (stereo not given)	-3.3	-21.9	0.7	0.7	-1.4	/	/	/
Oc1ccc(C2=NN(c3ccccc3)C(c3ccc(F)cc3)C2)cc1 (stereo not given)	101.2*	-17.8	-6.6	?	11.6	3.1	165.1*	148.3*
Cc1c(-c2ccccc2)n(O)c(-c2ccc(N(C)C)cc2)[n+]1[O-]	56.8*	/	15.0	/	7.0	/	126.5*	108.5*
COc1ccccc1-c1cncc(NC(C)=O)n1	2.4	/	12.8	/	2.3	/	/	/
COc1ccc2c(c1)CO[C@H]([C@H](O)COC(C)=O)[C@H]2/C=C/c1ccccc1	/	/	/	/	-4.8	/	/	/
SMILES	FBA Mtb inh	PrP UTR inh	GDH-TPI counter-1	PfHsp40 yeast	PrPC surface inh	BJeLR lethal	Mtb FBA inh conf	GDH-TPI counter-2
CC(C)=CC1C(C(=O)Nc2ccc(S(=O)(=O)N3CCOCC3)cc2)C1(C)C (stereo not given)	3.4	-11.4	-6.7	0.2	6.1	-7.4	/	/
CCC1CCCCN1CCCNC(=O)CC1Oc2ccccc2NC1=O (stereo not given)	0.7	-14.2	6.2	-1.4	3.0	0.0	/	/
COc1ccc(S(=O)(=O)Nc2c(C(=O)O)[nH]c3ccc(OC)cc23)cc1	26.9*	-15.5	2.5	-0.1	-9.9	-1.1	+	+
CCCCCCN1CCS(=O)(=O)N(Cc2ccccc2)C(C(=O)OC)C1 (stereo not given)	/	/	/	/	12.8	/	/	/
COC(=O)c1ccc(-c2nc3ccc(C)cc3o2)cc1	31.6*	-87.3	10.1	-1.9	-6.1	22.0	147.2*	123.6*
Cc1ccc(-n2nc(-c3ccc(N)cc3)cc2N)cc1	-1.7	-40.0	8.7	0.1	-11.1	2.1	/	/
CN(C)S(=O)(=O)c1cccc(NC(=O)c2cc(-c3cccs3)nc3ccccc23)c1	27.8*	-33.0	11.2	-0.1	10.7	-6.1	126.3*	102.7*
CCOC(=O)Nc1ccc2c(c1)nc1n2CCN(CCOC)C1	36.1*	-9.6	5.0	-0.8	7.3	3.1	75.0*	73.4*
Cc1cc(C(O)c2ncc(-c3cccc4ccccc34)[nH]2)ccc1F (stereo not given)	40.4*	/	3.1	/	-0.7	/	56.3*	40.6*
O=c1cc(CCl)[nH]c2nc3ccccc3n12	47.2*	-8.2	21.0	4.5	-4.5	-1.4	169.0*	112.2*
Cc1cccc2cc(C#N)c(NCCNS(=O)(=O)c3ccc4c(c3)OCCO4)nc12	47.5*	7.5	16.4	0.4	2.6	8.9	125.2*	93.0*
COCCCNC(=S)N(CCO)Cc1cc2cc3c(cc2[nH]c1=O)OCO3	30.8*	7.9	20.6	-1.1	2.4	0.9	+	+
COc1ccc(C2=NN(c3ccccc3)C(c3ccc(OC)c(OC)c3)C2)cc1 (stereo not given)	79.5*	-47.9	10.6	1.7	7.2	1.5	52.7*	50.6*
CCOC(=O)c1[nH]c2ccc(OC)cc2c1NC(C)=O	34.2*	-20.7	8.4	-0.9	-3.6	-12.6	5.0	-2.5
OCCNc1c2ccccc2nc2ccccc12	60.3*	-33.5	-3.9	0.5	-7.6	-4.5	61.6*	34.5*
COc1ccc2cc(C(=O)NCc3ccco3)c(=O)oc2c1	45.5*	-72.8	33.5*	0.8	-3.5	-5.2	35.0*	26.3*
C=CC(=O)Nc1cccc(Oc2ccnc(Nc3ccc(N4CCN(C)CC4)cc3)n2)c1	-1.3	37.1	2.0	0.9	-4.8	/	/	/
CCCCn1nc(NC(=O)c2cccs2)c2cc3cc(OC)ccc3nc21	9.9	-34.3	-1.7	5.9	1.6	-2.7	/	/
CCN(CC)CCCN(Cc1cc2cc3c(cc2[nH]c1=O)OCO3)C(=S)NCCOC	52.4*	9.8	34.1*	0.8	-4.6	-7.0	1.6	0.6

Screening data deposited in PubChem by several laboratories.
